Source: PubChem BioAssay AID1159580 (chemical genetic matrix, 2015)
The campaign covered roughly 5,500 compounds. About 2,000 (36%) were called active. Inconclusive results (about 18%) are left out. Rule as the data show it: active = normalized growth mostly below about 0.91 (no sharp cut-off); inconclusive = no clear call, values can overlap the other calls; inactive = mostly above about 0.92. Some of the results follow.

Assay: chemical genetic growth profiling, strain panel (AID 1159580);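 also: tested at 20 µM; growth read once vehicle control cultures reached saturation at 30 °C; 1 = growth at the plate median or of vehicle wells; lower values mean less growth of the strain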
Details: S. cerevisiae deletion strains, growth OD

Measured: normalized growth

C=C1C(=O)OC2CC1C(OC(C)=O)C/C(C)=C/CC/C(C)=C/CC[C@]2(C)O (stereo partly specified)
inactive: locus YAL013W, strain DEP1, active compounds read low 0.999 | locus YAL021C, strain ccr4, active compounds read low 0.964 | locus YAL026C, strain drs2, active compounds read low 0.987 | locus YAL030W, strain snc1, active compounds read low 0.984 | locus YBL061C, strain skt5, active compounds read low 1.01 | locus YBR009C, strain hhf1, active compounds read low 1.01 | locus YBR021W, strain FUR4, active compounds read low 1.03 | locus YBR023C, strain chs3, active compounds read low 1.01 | locus YBR171W, strain sec66, active compounds read low 0.994 | locus YBR229C, strain ROT2, active compounds read low 1.02 | locus YBR231C, strain swc5, active compounds read low 1.01 | locus YBR279W, strain paf1, active compounds read low 0.996 | locus YCL011C, strain gbp2, active compounds read low 1 | locus YCL016C, strain dcc1, active compounds read low 1 | locus YCL029C, strain bik1, active compounds read low 1.02 | locus YCL061C, strain MRC1, active compounds read low 0.993 | locus YCL069W, strain vba3, active compounds read low 0.987 | locus YCR088W, strain abp1, active compounds read low 0.991 | locus YDL005C, strain med2, active compounds read low 0.992 | locus YDL035C, strain GPR1, active compounds read low 1.01 | locus YDL040C, strain nat1, active compounds read low 0.981 | locus YDL074C, strain BRE1, active compounds read low 1 | locus YDL101C, strain DUN1, active compounds read low 1.01 | locus YDL185W, strain tfp1, active compounds read low 1.02 | locus YDL192W, strain arf1, active compounds read low 1 | locus YDR001C, strain nth1, active compounds read low 0.982 | locus YDR069C, strain doa4, active compounds read low 1.01 | locus YDR101C, strain arx1, active compounds read low 1.03 | locus YDR137W, strain rgp1, active compounds read low 0.935 | locus YDR150W, strain NUM1, active compounds read low 1 | locus YDR159W, strain sac3, active compounds read low 1.03 | locus YDR162C, strain NBP2, active compounds read low 1.02 | locus YDR195W, strain ref2 1.02 | locus YDR297W, strain sur2, active compounds read low 0.997 | locus YDR318W, strain mcm21, active compounds read low 1 | locus YDR334W, strain swr1, active compounds read low 1.01 | locus YDR335W, strain msn5, active compounds read low 0.985 | locus YDR388W, active compounds read low 1.01 | locus YDR392W, strain spt3, active compounds read low 0.977 | locus YDR502C, strain sam2, active compounds read low 1.03 | locus YEL003W, strain gim4, active compounds read low 1.01 | locus YEL037C, strain rad23, active compounds read low 0.99 | locus YEL061C, strain CIN8 (second series), active compounds read low 0.994 | locus YEL061C, strain CIN8, active compounds read low 1.02 | locus YER015W, strain faa2, active compounds read low 1 | locus YER016W, strain bim1, active compounds read low 0.992 | locus YER110C, active compounds read low 1.02 | locus YER111C, strain swi4, active compounds read low 0.995 | locus YER155C, strain BEM2 (second series), active compounds read low 1.03 | locus YER155C, strain BEM2, active compounds read low 1 | locus YER167W, strain BCK2, active compounds read low 1.01 | locus YFR010W, strain ubp6, active compounds read low 0.995 | locus YGL078C, strain dbp3, active compounds read low 1.01 | locus YGL086W, strain mad1, active compounds read low 1.02 | locus YGL167C, strain pmr1, active compounds read low 0.988 | locus YGL173C, strain kem1, active compounds read low 1.01 | locus YGL227W, strain vid30, active compounds read low 0.989 | locus YGL240W, strain doc1, active compounds read low 1.02 | locus YGL248W, strain PDE1, active compounds read low 1.02 | locus YGL253W, strain hxk2, active compounds read low 0.923 | locus YGR135W, strain pre9, active compounds read low 1 | locus YGR252W, strain gcn5, active compounds read low 1.01 | locus YHR013C, strain ard1, active compounds read low 0.979 | locus YHR027C, strain rpn1, active compounds read low 0.99 | locus YHR030C, strain SLT2, active compounds read low 1.02 | locus YHR079C, strain IRE1 (second series), active compounds read low 1.01 | locus YHR094C, strain hxt1, active compounds read low 1.01 | locus YHR129C, strain ARP1, active compounds read low 1.01 | locus YHR142W, strain chs7, active compounds read low 1.01 | locus YHR200W, strain rpn10, active compounds read low 1.02 | locus YIL066C, strain RNR3, active compounds read low 1.01 | locus YIL073C, strain SPO22, active compounds read low 0.983 | locus YIL125W, strain kgd1, active compounds read low 1.01 | locus YIR030C, strain dcg1, active compounds read low 1.01 | locus YJL092W, strain hpr5, active compounds read low 0.988 | locus YJL095W, strain BCK1 (second series), active compounds read low 0.998 | locus YJL095W, strain BCK1, active compounds read low 1 | locus YJL115W, strain asf1, active compounds read low 0.982 | locus YJL129C, strain trk1, active compounds read low 1.01 | locus YJL134W, strain LCB3, active compounds read low 1 | locus YJL154C, strain vps35, active compounds read low 0.982 | locus YJL164C, strain tpk1, active compounds read low 0.981 | locus YJL166W, strain qcr8, active compounds read low 1 | locus YJL168C, strain set2, active compounds read low 1.03 | locus YJL187C, strain SWE1 (second series), active compounds read low 1.01 | locus YJL187C, strain SWE1, active compounds read low 0.978
